Compound activity from PubChem BioAssay.
Most compounds without a hit are left out; they make up all but 7.3% or so of the library.
SMN2 splice enh: enhancers of SMN2 splice variant expression. HEK293 SMN2-luciferase splicing reporter, luminescence, 30-36 h. Potency, µM (series often up to 46.1 µM), for the others: at the highest dose activity change, positive = activation, most hits filed as activators. actives 2.8% (n = 210,000). AID 1458; also: % of control where 0% means no effect; nearly all actives have a fitted effect of over 55% in size
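HEK293 cells carry an SMN2 […]–luciferase reporter in which exon 7 inclusion puts luciferase in frame. Cells were plated 10-12 h before compound addition, then incubated 30-36 h at 37C. ONE-Glo luminescence was read; sodium butyrate at 4.5 mM final served as control.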
ELG1 genotoxic: induces genotoxicity in HEK293T cells with luciferase-tagged ELG1; AID 504466; actives 1.3% (n = 330,000); HEK293T ELG1-luciferase reporter, luminescence, 16 h; Potency, µM (highest dose often 46 µM), inactives show at the top dose activity change, positive = activation, most hits filed as activators; also: % of control where 0% means no effect; nearly all actives have a fitted effect of over 60% in size
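HEK293T cells expressing luciferase-tagged ELG1 were exposed to compound or DMSO vehicle for 16 hr at 37 °C and 5% CO2. Luciferase activity was then measured with ONE-Glo after 30 min at room temperature.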
Rab9 prom act: activates the Rab9 promoter | Potency, µM (titrated, usually from 9.22 µM), for the others: top-dose activation, negative = inhibition, actives largely listed as activators | Huh7 Rab9 promoter-luciferase reporter, luminescence, 24 h | actives 2.8% (n = 320,000); also: % of control where 0% means no effect; nearly all actives have a fitted effect of over 60% in size
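Huh7 cells stably carrying a Rab9 promoter-luciferase reporter, 1500 cells per well in OP-MEM I with 10% FBS, treated with compound 24 hours at 37C. Luciferase activity read by luminescence after 10 minutes with Amplite reagent.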
NPC1 promoter act: activates the NPC1 promoter; AID 485313; actives 2.4% (n = 320,000); Potency, µM (top dose mostly 9.22 µM), for the others: at the top dose activation, hits mostly activators; Huh7 NPC1 promoter luciferase reporter, 24 h; also: % of control where 0% means no effect; nearly all actives have a fitted effect of over 60% in size
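Stably transfected Huh7 (NPC1 promoter→luciferase), 1500 cells/well in Opti-MEM + 10% FBS, 2 h settle, then compound 24 h at 37 °C. Luminescence after 10 min with Amplite reagent.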
Luc counter: counter-screen: inhibitors of Kinase-Glo firefly luciferase. Q27757. Kinase-Glo luciferase, ATP luminescence, 8 min. Potency, µM (top dose mostly 38.3 µM), inactives show at the highest dose activity change, negative = inhibition, usual class: inhibitors. actives 0.28% (n = 200,000). AID 1379; also: % is scaled to controls: 0 for no effect and ±100 for the full control effect; nearly all actives have a fitted effect of over 60% in size
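Compound is pinned into ATP-containing buffer (10 uM ATP, imidazole pH 7.2, 7 mM MgCl2). Kinase-Glo luciferase reagent is then added. Light output is recorded following an 8-min room-temperature incubation.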
FLuc counter: inhibits or activates purified firefly luciferase, miR-21 counter-screen. P08659. purified FLuc, Km substrates, luminescence inhibition. Potency, µM (doses to about 57.5 µM), without a hit: at the highest dose activity change, negative = inhibition, hits mostly inhibitors. actives 6.9% (n = 360,000). AID 588342;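 also: plate controls were vehicle for no effect and reference inhibitor for full effect; nearly all actives have a fitted effect of over 55% in size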
Target sequence (P08659 whole entry, looked up): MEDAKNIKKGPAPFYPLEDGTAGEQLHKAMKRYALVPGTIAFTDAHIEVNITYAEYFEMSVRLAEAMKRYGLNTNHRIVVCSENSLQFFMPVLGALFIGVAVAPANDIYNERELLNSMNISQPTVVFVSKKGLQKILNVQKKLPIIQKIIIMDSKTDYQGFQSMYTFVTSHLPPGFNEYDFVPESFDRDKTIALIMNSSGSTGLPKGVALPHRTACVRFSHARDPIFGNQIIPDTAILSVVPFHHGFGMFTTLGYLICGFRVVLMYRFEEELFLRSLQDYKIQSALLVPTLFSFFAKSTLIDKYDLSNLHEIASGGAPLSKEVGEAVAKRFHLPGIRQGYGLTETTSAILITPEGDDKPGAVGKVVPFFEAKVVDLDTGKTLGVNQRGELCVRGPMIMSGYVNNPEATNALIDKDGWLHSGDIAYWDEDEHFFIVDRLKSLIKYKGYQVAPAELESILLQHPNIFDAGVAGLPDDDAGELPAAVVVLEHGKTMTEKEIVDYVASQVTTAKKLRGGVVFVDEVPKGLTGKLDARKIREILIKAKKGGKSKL
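Purified P. pyralis luciferase (10nM final) with 10uM D-luciferin and 10uM ATP (Km levels) in 50mM Tris acetate pH 7.5, 10mM Mg acetate, 0.01% Tween-20, 0.05% BSA; qHTS 6-point titration, ~60 µM downward; luminescence read.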
The depositor's hits bear a star; [ ] = remark or other dose. Calls follow the shape of the dose curve; as a rule, active = well fitted curve in the direction sought with a large enough effect; inconclusive = small, poorly fitted or top-dose-only effect, or another doubt; inactive = no such curve, though single readings can be large; an effect the other way counts as inactive or inconclusive. Potency is read from the fitted curve at half-maximal effect.

Results for O=C1NC(c2ccc(Cl)cc2)Oc2ccccc21 (configuration not stated) ?
ELG1 genotoxic: 8%; Rab9 prom act: -3%; NPC1 promoter act: -7%; FLuc counter: 4%

Results for O=C(Nc1nc2c(F)cc(F)cc2s1)c1ccco1 ?
ELG1 genotoxic: inconclusive; Rab9 prom act: 0.45µM*; NPC1 promoter act: 0.71µM*; FLuc counter: 4.8µM*

Results for O=C(c1ccccc1)N1CCc2cc(CNS(=O)(=O)c3ccc(Cl)s3)ccc21 ?
FLuc counter: 0%

What do the screens show for `O=C(/C=C/c1ccc(-c2ccccc2[N+](=O)[O-])o1)c1ccco1`?
SMN2 splice enh: 9%; ELG1 genotoxic: 2%; Rab9 prom act: inconclusive; NPC1 promoter act: 2%; Luc counter: -3%; FLuc counter: 19µM*

What do the screens show for `Cc1cc(C(=O)COc2cccc3cccnc23)c(C)n1C`?
SMN2 splice enh: inconclusive; ELG1 genotoxic: 1%; Rab9 prom act: 26%; NPC1 promoter act: inconclusive; Luc counter: -7%; FLuc counter: 17µM*

Results for NNC(=O)c1ccc(Cn2cc(Br)cn2)cc1 ?
SMN2 splice enh: -7%; ELG1 genotoxic: -1%; Rab9 prom act: 1%; NPC1 promoter act: -2%; Luc counter: -1%; FLuc counter: 1%

What do the screens show for `Cn1cc(C(=O)Nc2ccc3c(c2)CCC3)cn1`?
ELG1 genotoxic: inconclusive; Rab9 prom act: 30%; NPC1 promoter act: 23%; Luc counter: -7%; FLuc counter: 21µM*

Results for Cc1cccnc1Nc1nc(-c2ccc(F)cc2)cs1 ?
ELG1 genotoxic: 13µM*; Rab9 prom act: 2.8µM*; NPC1 promoter act: 1.4µM*; FLuc counter: 2.7µM*

What do the screens show for `O=C(CSc1nc2ccccc2nc1Cc1ccccc1)N1CCc2ccccc21`?
FLuc counter: -1%

How did Cc1cccc(CCNC(=O)c2ccc3c(c2)nc2n3CCOC2)c1 do in these assays?
FLuc counter: 15µM*

How did O=C(Nc1nc2c(Cl)ccc(Cl)c2s1)c1ccco1 do in these assays?
SMN2 splice enh: 14%; ELG1 genotoxic: 17%; Rab9 prom act: -23%; NPC1 promoter act: -8%; Luc counter: -2%; FLuc counter: inconclusive

Results for O=C(Nc1ccc(S(=O)(=O)N2CCCC2)cc1)c1ccc(OCC2CCCO2)cc1 (configuration not stated) ?
SMN2 splice enh: -76%; ELG1 genotoxic: -9%; Rab9 prom act: -21%; NPC1 promoter act: -21%; Luc counter: -3%; FLuc counter: 2%

What do the screens show for `O=C(CSc1nc(=O)[nH]c2c1CCCC2)NCc1ccc(Cl)cc1`?
FLuc counter: -3%

Results for COc1ccccc1Nc1nnc(SCC(=O)N2CCCC2)s1 ?
SMN2 splice enh: 18%; ELG1 genotoxic: inconclusive; Rab9 prom act: 27%; NPC1 promoter act: 28%; Luc counter: inconclusive; FLuc counter: inconclusive

How did COc1ccc(NC(=O)c2csc3c2CCCC3)cc1 do in these assays?
SMN2 splice enh: 13µM*; ELG1 genotoxic: inconclusive; Rab9 prom act: 3.2µM*; NPC1 promoter act: 2µM*; Luc counter: 1%; FLuc counter: 3µM*

Results for Cc1ccc(NC(=O)c2ccc(COc3ccccc3[N+](=O)[O-])o2)nc1 ?
ELG1 genotoxic: 1%; Rab9 prom act: -2%; NPC1 promoter act: 2%; FLuc counter: inconclusive

What do the screens show for `COc1ccc(-n2nc3cc(N)c(Br)cc3n2)cc1`?
ELG1 genotoxic: 18µM*; Rab9 prom act: inconclusive; NPC1 promoter act: inconclusive; FLuc counter: 4.8µM*
